Source: PubChem BioAssay
PINK1 expr mod: PINK1 expression modulation; PINK1 immunofluorescence, high-content cytometry, 24 h; Potency, µM (highest dose often 76.6 µM), for the others: at the top dose activation (PINK1 increase), most hits filed as activators; 410,000 tested, 0.2% active; AID 624263; active means well fitted activation curve with a large enough effect; inconclusive means small, poorly fitted or top-dose-only effect; cell line not stated here; further: % of control where 0% means no effect; nearly all actives have a fitted effect of over 65% in size
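Stable cell line, 250 cells/well, 12 h attachment; compounds pinned at 5 concentrations, 24 h; CCCP control. Fixed with nuclear dye, primary antibodies 12 h at 10 degrees C, secondary plus cell stain; laser-scanning cytometer read.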
SW480 rereplic: inducers of DNA re-replication in SW480 colon cancer cells. SW480 DNA re-replication, Hoechst DNA content imaging, 48 h. Potency, µM (doses to about 46.1 µM), without a hit: at the top dose re-replication activation, hits mostly activators. 340,000 tested, 1.8% active; further: % of control where 0% means no effect; nearly all actives have a fitted effect of over 55% in size
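Hoechst fluorescence of nuclei (405 nm excitation, 500-530 nm emission) measured by plate-scanning imager after 48 hr compound exposure at 37 C; re-replication scored as increased number of nuclei with elevated intensity.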
MCF10A rereplic: DNA re-replication induction in MCF 10a cells. AID 624296. 350,000 tested, 2.9% active. MCF 10A DNA re-replication, Hoechst nuclear intensity, 48 h. Potency, µM (top dose mostly 46.1 µM), inactives show at the highest dose activity, positive = re-replication, hits mostly activators; further: % of control where 0% means no effect; nearly all actives have a fitted effect of over 50% in size
KB-3-1 tox: kills parental KB-3-1 adenocarcinoma cells; KB-3-1 viability, CellTiter-Glo ATP luminescence, 72 h; Potency, µM (doses to about 46.1 µM), hits mostly cytotoxic; 400,000 tested, 1.4% active; AID 1347075; further: on the % scale 0 is the no-effect control and ±100 the full control effect; nearly all actives have a fitted effect of over 60% in size
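72 h, 37 °C compound treatment of KB-3-1 parental cells; CellTiter-Glo added, 10 min, luminescence read. Data corrected against DMSO-only plates and normalized before curve fitting.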
PTAP TSG101 blk: blocks PTAP/TSG101 interaction to inhibit HIV-1 budding; Q99816; Fluorescence polarization, FITC-PTAP peptide / Tsg101 binding; Potency, µM (doses to about 115 µM), for the others: at the highest dose activity change, negative = inhibition, actives largely listed as inhibitors; 340,000 tested, under 10 active; active means well fitted inhibition curve with a large enough effect in the main read-out, with a control signal flat, not every such curve was filed as active; inconclusive means small, poorly fitted or top-dose-only effect, or effect the other way, or a change in a side signal; inactive means no such curve, though single readings can be large or run the other way; further: % of control where 0% means no effect
Target sequence (Q99816 whole entry, looked up): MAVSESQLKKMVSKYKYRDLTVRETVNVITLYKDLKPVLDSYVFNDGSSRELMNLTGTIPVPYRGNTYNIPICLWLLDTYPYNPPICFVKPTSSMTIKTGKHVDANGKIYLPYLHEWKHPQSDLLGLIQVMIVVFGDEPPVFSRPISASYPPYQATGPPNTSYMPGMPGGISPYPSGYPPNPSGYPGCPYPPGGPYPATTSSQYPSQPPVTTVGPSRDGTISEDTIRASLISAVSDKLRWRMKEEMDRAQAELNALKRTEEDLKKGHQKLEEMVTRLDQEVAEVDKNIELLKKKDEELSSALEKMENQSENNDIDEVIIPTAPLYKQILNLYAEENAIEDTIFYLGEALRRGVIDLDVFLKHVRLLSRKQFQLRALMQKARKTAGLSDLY
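FP read-out: FITC-PTAP peptide, 50 nM final, binding Tsg101 binding domain, 10 uM final; 20 min, r.t.; 10 mM HEPES pH 7.5, 0.15 M NaCl, 0.01% Tween 20, 3 mM EDTA, 0.1 mM TCEP.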
KB-V1 cytotox: kills drug-selected multidrug resistant KB-V1 cells. Potency, µM (doses to about 46.1 µM), actives largely listed as cytotoxic. KB-V1 MDR cells viability, CellTiter-Glo, 72 h. 400,000 tested, 3.4% active. AID 1347076; further: on the % scale 0 is the no-effect control and ±100 the full control effect; nearly all actives have a fitted effect of over 60% in size
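KB-V1 cells (P-gp-expressing MDR subline of KB-3-1) in phenol-red-free DMEM with 10% FBS were exposed to library compounds over a concentration series for 72 h at 37 degrees C. Viability read by CellTiter-Glo luminescence; concentration-effect curves fitted after normalization.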
The depositor's hits bear a star; ! = not confirmed by another sample; [ ] = another dose, or the depositor's remark. The list is not random: actives were taken first. Their share in the collection is about 6.8%. Unless noted, the call rests on the fitted dose curve; in most records, active means well fitted curve in the direction sought with a large enough effect; inconclusive means small, poorly fitted or top-dose-only effect, or another doubt; inactive means no such curve, though single readings can be large; an effect the other way counts as inactive or inconclusive. Potency means the concentration at half of the fitted maximal effect.

`Cc1ccc(-n2c3nc(=O)n(C)c(=O)c-3cc3c(Cl)cccc32)c(C)c1` gave PINK1 expr mod 2.4%, KB-3-1 tox inactive and KB-V1 cytotox inactive.
COC(=O)C1=C(C)NC(=O)NC1c1cn(-c2ccccc2)nc1-c1ccc(OC)c(Br)c1 (stereo not drawn) was read as PINK1 expr mod -3.0%, KB-3-1 tox inactive and KB-V1 cytotox inactive.
`Cc1nc(NC(=O)c2ccc(-c3cc4ccccc4oc3=O)cc2)ccc1Br` gave PINK1 expr mod 0.2%, SW480 rereplic 0.8%, MCF10A rereplic -2.3%, KB-3-1 tox inactive, PTAP TSG101 blk -9.8% and KB-V1 cytotox inactive.
`FC(F)(F)c1ccccc1-c1nc(NCCN2CCOCC2)c2ccccc2n1` gave PINK1 expr mod 1.3%.
`COc1ccc(N2COC3c4cccc5cccc(c45)C32)cc1` (stereo not drawn) gave PINK1 expr mod 3.9%, SW480 rereplic 1.5%, MCF10A rereplic 23.1µM*, KB-3-1 tox inactive, PTAP TSG101 blk -3.3% and KB-V1 cytotox inactive.
`Cc1ccc(N2CCN(CC(O)COc3cccc4ccccc34)CC2)cc1` (stereo not drawn) gave PINK1 expr mod inconclusive, SW480 rereplic 19.0%, MCF10A rereplic inconclusive, KB-3-1 tox inactive, PTAP TSG101 blk inconclusive and KB-V1 cytotox inactive.
`COc1ccccc1/C=C/C1(C(=O)NC2CCCC2)CC(=O)N1c1ccc(F)cc1` (stereo not drawn) gave PINK1 expr mod -1.1%, SW480 rereplic 16.4µM*, MCF10A rereplic inconclusive, KB-3-1 tox inactive, PTAP TSG101 blk -10.4% and KB-V1 cytotox inconclusive.
`Cc1oc(C(C)(C)C)cc1C(=O)Nc1ccc2c(c1)OCCO2` gave PINK1 expr mod 1.4%, SW480 rereplic -14.1%, MCF10A rereplic 6.1%, KB-3-1 tox inactive, PTAP TSG101 blk -3.4% and KB-V1 cytotox 20.6µM*.
For Cc1ccc(Sc2ccc(N3CCCC(C(=O)Nc4ccc(F)cc4)C3)nn2)cc1 (stereo not drawn) the results were PINK1 expr mod 2.0%, KB-3-1 tox inactive and KB-V1 cytotox inactive.
For Cc1ccc2cc(/C=C/C(=O)c3ccco3)c(Cl)nc2c1 the results were PINK1 expr mod 3.8%, SW480 rereplic inconclusive, MCF10A rereplic 8.2µM*, KB-3-1 tox inactive, PTAP TSG101 blk -1.4% and KB-V1 cytotox inconclusive.
Screening COc1cc(OC)c2c(-c3cccc(-c4cccc(C)c4)c3)cc(=O)oc2c1 returned PINK1 expr mod 0.0%, SW480 rereplic inconclusive, MCF10A rereplic inconclusive, KB-3-1 tox inactive, PTAP TSG101 blk -1.5% and KB-V1 cytotox inactive.
Screening O=C(Nc1ccccc1F)NC1CCN(Cc2nnnn2Cc2ccc(F)cc2)CC1 returned PINK1 expr mod -4.9%, SW480 rereplic -2.2%, MCF10A rereplic 4.1%, KB-3-1 tox inactive, PTAP TSG101 blk -1.4% and KB-V1 cytotox 14.6µM*.
`C=C1CC[C@H](O)C/C1=C/C=C1\CCC[C@]2(C)[C@@H]([C@H](C)CC[C@@H](O)C(C)(C)O)CC[C@@H]12` gave SW480 rereplic 20.6% and MCF10A rereplic inconclusive.
For COc1ccc2c(c1)CCc1cnc(-n3ncc(C(=O)NC4CCOC4)c3C3CC3)nc1-2 (stereo not drawn) the results were PINK1 expr mod 2.1%.
CC1CCN(C(=O)/C=C/c2ccc(C(C)(C)C)cc2)CC1 was read as PINK1 expr mod 30.0%, SW480 rereplic 1.8%, MCF10A rereplic 18.4µM*, KB-3-1 tox inactive, PTAP TSG101 blk -0.4% and KB-V1 cytotox inconclusive.
For COc1ccc(/C=C2/CCCC(CN(C)C)C2=O)cc1 (stereo not drawn) the results were PINK1 expr mod -6.9%, SW480 rereplic 9.2µM*, MCF10A rereplic 2.91µM*, KB-3-1 tox inconclusive, PTAP TSG101 blk 0.5% and KB-V1 cytotox inconclusive.
For CCOC(=O)c1cc(-c2ccc(F)cc2)n(CCC(=O)Nc2nc3ccc(OC)cc3s2)c1C the results were PINK1 expr mod 3.3%, KB-3-1 tox inactive and KB-V1 cytotox inconclusive.
Screening Cc1nc2nc(C)n(CCN3CCOCC3)c(=O)c2c(-c2cccc([N+](=O)[O-])c2)c1C(=O)CCCCCCCCCCN1CCC(c2ccccc2)(c2ccccc2)CC1 returned PINK1 expr mod -5.1%, SW480 rereplic 0.6%, MCF10A rereplic inconclusive, KB-3-1 tox inconclusive, PTAP TSG101 blk -2.2% and KB-V1 cytotox 7.31µM*.
For CCOc1ccc(CCNC(=O)c2cnc3sc(N4CCOCC4)nn3c2=O)cc1 the results were PINK1 expr mod 2.8%.
Screening CC(=O)N=c1c(C#N)cc2c(=O)n3cccc(C)c3nc2n1CCCOC(C)C returned PINK1 expr mod -1.3%, SW480 rereplic 20.6µM*, MCF10A rereplic inconclusive, KB-3-1 tox inactive, PTAP TSG101 blk -3.2% and KB-V1 cytotox inactive.
`CN(C)CC1CCC/C(=C\c2ccc(OC(=O)/C=C/c3ccc(Cl)c(Cl)c3)cc2)C1=O` (stereo not drawn) gave PINK1 expr mod 1.7%, SW480 rereplic 5.3%, MCF10A rereplic -3.6%, KB-3-1 tox inconclusive, PTAP TSG101 blk -3.8% and KB-V1 cytotox inconclusive.
`COc1cc(/C=C2/CCCC(C(=O)C(F)(F)F)=C2O)ccc1O` gave PINK1 expr mod 0.2%, SW480 rereplic 4.2%, MCF10A rereplic 7.4%, KB-3-1 tox inactive, PTAP TSG101 blk 3.2% and KB-V1 cytotox inactive.
`Cc1ccccc1OCC(=O)N/N=C/c1ccc2c(c1)OCCO2` gave PINK1 expr mod 17.2%, SW480 rereplic inconclusive, MCF10A rereplic 11.6µM*, KB-3-1 tox inactive, PTAP TSG101 blk -4.4% and KB-V1 cytotox inconclusive.
Nc1c(C(=O)NC23CC4CC(CC(C4)C2)C3)sc2nc3c(c(C(F)(F)F)c12)CCC3 was read as PINK1 expr mod 3.2%[38.3 µM], SW480 rereplic inconclusive, MCF10A rereplic 1.64µM*, KB-3-1 tox inactive and KB-V1 cytotox inconclusive.
For Cc1ccc(Oc2nc3ccccn3c(=O)c2/C=C(\C#N)C(=O)NC2CCS(=O)(=O)C2)cc1 (stereo not drawn) the results were PINK1 expr mod 1.3%, SW480 rereplic inconclusive, MCF10A rereplic 8.2µM*, KB-3-1 tox inactive, PTAP TSG101 blk -4.8% and KB-V1 cytotox inactive.
